Our source for the Potency and activity change, negative = cytotoxicity values is PubChem BioAssay (Tox21).

Where “and” joins values, the source holds several entries; their conditions need not be identical. Equal entries are not always repeated. Records with an inconclusive call do not appear. Entries that show only a call come without a potency. Where a structure was tested more than once in an assay, its records may differ in their call. Calls of active or inactive are those of the source. Calls follow the shape of the dose curve; as a rule, active = well fitted cell-killing curve with a large enough effect in the repeat runs; inconclusive = weak or mixed curves, or effect the other way; inactive = flat fitted curve, though single readings scatter. Starred links: 1 amine or outer side, 2 acyl side, 3 side chain; linkers in the order of their positions; H or OH if unused. Positions of bridges follow the written chain, without caps; N, C: chain ends. Non-standard residues stand in square brackets, D forms with d. Residues, ends and D or L forms follow the SMILES beside them. Chains are numbered I, II in the order given. Actinocin(9to1) = Cc1c2oc3c(C)ccc(C(=O)[*:1])c3nc-2c(C(=O)[*:2])c(N)c1=O; NMeV = CN[C@H](C(=O)O)C(C)C; Sar = CNCC(=O)O
Potency is read from the fitted curve at half-maximal effect.

The first experiment is described as follows: qHTS assay to identify small molecule agonists of the androgen receptor (AR) signaling pathway in the presence of an antagonist - cell viability counter screen (AID 1259379). Also: nearly all actives have a fitted effect of over 25% in size.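 As to activity change, negative = cytotoxicity: MDA-kb2 human breast cancer cells carrying an MMTV luciferase reporter.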 The note with it: MDA-kb2 viability, CellTiter-Fluor, 16 h; series mostly up to 92.4 µM. In short, it runs like this: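 Cytotoxicity is assessed by CellTiter-Fluor in MDA-kb2 cells carrying an MMTV-driven luciferase reporter. Cells receive 3.0uM nilutamide plus compounds at 15 concentrations and incubate 16 hr at 37C without CO2 before fluorescence reading.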
Background: Quantitative high-throughput screening tests each substance at several concentrations.
As for `C/C=C/c1ccc(OCC)c(O)c1`, the Potency entry is “inactive”.

Regarding `O=C(Cl)c1cccc(C(=O)Cl)c1`, the Potency result is “inactive”.

On to `CC(C)(C)c1ccccc1`, for which the Potency entry was “inactive”.

Turning to `C=C(C)C(=O)O`, the Potency result is “inactive”.

Take `c1ccc2n[nH]nc2c1`: the Potency entry is “inactive”.

Consider `CCCCCCC(O)CCCCCCCCCCC(=O)O` (centres undefined), for which the Potency entry is “inactive”.

As for `Cc1cc(OCCOCC[N+](C)(C)Cc2ccccc2)ccc1C(C)(C)CC(C)(C)C`, the Potency was 54.2 µM (active) and 29.8 µM (active).

`CCC(C)(Oc1ccc(C2(c3ccc(OC(C)(CC)C(=O)O)cc3)CCCCC2)cc1)C(=O)O` (centres undefined): the Potency entry is “inactive”.

Regarding `COC(c1ccccc1)(c1ccccc1)[C@H](Oc1nc(C)cc(C)n1)C(=O)O`, the Potency entry is “inactive”.

`CCC(=O)/C=C/C1C(C)=CCCC1(C)C` (centres undefined): the Potency entry is “inactive”.

In the case of `O=C(O)CCc1ccccc1`, the Potency entry is “inactive”.

Consider `CCC(CO)(CO)COCC(CC)(CO)CO`, for which the Potency result was “inactive”.

Another experiment in a line: qHTS assay to identify small molecule agonists of the estrogen receptor beta (ER-beta) signaling pathway - cell viability counter screen (AID 1259380). Also: nearly all actives have a fitted effect of over 30% in size. The note with it: ER-beta-bla HEK293T viability, CellTiter-Glo luminescence, 16 h; series mostly up to 92.4 µM. In short, it runs like this:
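Cytotoxicity is measured in parallel with the reporter screen: after 16 hr compound exposure at 37C and a 2 hr LiveBLAzer step, CellTiter-Glo is added to the same ER-beta-UAS-bla HEK293T wells and luminescence read after 30 min.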
For the compound `COc1ccc(Cc2cnc(N)nc2N)cc1OC`, the Potency result was “inactive”.

`COC(=O)c1cccc(C(=O)OC)c1`: the Potency result was “inactive”.

As to `Cc1scc2c1N(C(=O)CN1CCN(C)CC1)c1ccccc1NC2=O`, the Potency result is “inactive”.

Turning to `CC(C)(C)NCC(O)COc1ccccc1OCC1CCCO1` (centres undefined), the Potency entry was “inactive”.

Turning to `C=CC(=O)OCCCCCCOC(=O)C=C`, the Potency is 24.3 µM (active).

Consider `CCN(CC)CCOc1ccc(/C(=C(\Cl)c2ccccc2)c2ccccc2)cc1`, for which the Potency was 49.6 µM (active) and 29.8 µM (active).

In the case of `C/C=C/c1ccc(OCC)c(O)c1`, the Potency entry was “inactive”.

With `CCCCCCCCCCCCCCCCCl`, the activity change, negative = cytotoxicity was 3.21% [at 19 µM] (inactive).

On to `Nc1cc(Cl)c(-c2cc(Cl)c(N)cc2Cl)cc1Cl`, for which the Potency was 21.7 µM (active) and 24.3 µM (active).

With `O=C(Cl)c1cccc(C(=O)Cl)c1`, the Potency entry was “inactive”.

For `CN1C(=O)c2ccc([N+](=O)[O-])cc2C1=O`, the Potency entry was “inactive”.

Turning to `CC(C)(C)c1ccccc1`, the Potency result was “inactive”.

For the compound `Oc1c(Cl)cc(Cl)cc1Sc1cc(Cl)cc(Cl)c1O`, the Potency was 54.6 µM (active) and 61.1 µM (active).

Turning to `Cc1c2oc3c(C)ccc(C(=O)N[C@@H]4C(=O)N[C@H](C(C)C)C(=O)N5CCC[C@H]5C(=O)N(C)CC(=O)N(C)[C@@H](C(C)C)C(=O)O[C@@H]4C)c3nc-2c(C(=O)N[C@@H]2C(=O)N[C@H](C(C)C)C(=O)N3CCC[C@H]3C(=O)N(C)CC(=O)N(C)[C@@H](C(C)C)C(=O)O[C@@H]2C)c(N)c1=O` (I: T[dV]P[Sar][NMeV] / II: T[dV]P[Sar][NMeV]; ester I:1-I:C, II:1-II:C; linker I:N-II:N via Actinocin(9to1)), the Potency result was “inactive”.

Regarding `O=C(O[C@@H]1Cc2c(O)cc(O)cc2O[C@@H]1c1cc(O)c(O)c(O)c1)c1cc(O)c(O)c(O)c1`, the Potency entry is “inactive”.

As for `C=C(C)C(=O)O`, the Potency entry was “inactive”.

With `O=c1n(CC2CO2)c(=O)n(CC2CO2)c(=O)n1CC1CO1` (centres undefined), the Potency entry is “inactive”.

As to `c1ccc2n[nH]nc2c1`, the Potency entry is “inactive”.

For the compound `CCCCCCC(O)CCCCCCCCCCC(=O)O` (centres undefined), the Potency entry is “inactive and 48.6 µM (active)”.

In the case of `O=C1Nc2ccccc2C1(c1ccc(O)cc1)c1ccc(O)cc1`, the Potency entry is “inactive”.

With `Cc1cc(OCCOCC[N+](C)(C)Cc2ccccc2)ccc1C(C)(C)CC(C)(C)C`, the Potency is 27.1 µM (active) and 13.3 µM (active).

For `CCC(C)(Oc1ccc(C2(c3ccc(OC(C)(CC)C(=O)O)cc3)CCCCC2)cc1)C(=O)O` (centres undefined), the Potency result is “inactive”.

With `Oc1ccc(Cl)cc1Cc1cc(Cl)ccc1O`, the Potency was 49.4 µM (active) and 48.6 µM (active) and 18.8 µM (active).

Regarding `N[C@@H]1CONC1=O`, the Potency entry is “inactive”.

As to `Cc1ccnc2c1NC(=O)c1cccnc1N2C1CC1`, the Potency entry was “inactive”.

As for `CCOC(=O)C(C)C(C)=O` (centres undefined), the Potency entry is “inactive”.

Turning to `CCC(=O)/C=C/C1C(C)=CCCC1(C)C` (centres undefined), the Potency result is “inactive”.

As for `CC(C(O)c1ccc(O)cc1)N1CCC(Cc2ccccc2)CC1` (centres undefined), the Potency result is “inactive”.

As for `O=C(O)CCc1ccccc1`, the Potency entry is “inactive”.

With `CC1COC(=O)O1` (centres undefined), the Potency entry was “inactive”.

Regarding `CCn1c2ccccc2c2cc(N)ccc21`, the Potency is 17.1 µM (active) and 15.4 µM (active).

For `CC(C)(C)c1cc(C(C)(C)C)c(O)c(C(C)(C)C)c1`, the Potency result was “inactive and 48.6 µM (active)”.

As for `CC(=O)OCC1=C(C(=O)O)N2C(=O)[C@@H](NC(=O)Cc3cccs3)[C@H]2SC1`, the Potency result is “inactive”.

In the case of `Cc1cccc([N+](=O)[O-])c1C(=O)O`, the Potency entry is “inactive”.

For the compound `CCC(CO)(CO)COCC(CC)(CO)CO`, the Potency result is “inactive”.

With `C[N+]1([O-])CCOCC1`, the Potency entry was “inactive”.

As to `Cc1cc(C(C)(C)C)c(O)c(C(C)(C)C)c1`, the Potency entry was “inactive”.
